# Data published in the supplement of paper PMC10849652.
# About 7,900 targets were measured; listed, in parts, are those with a hit and a random draw of the rest. About 0.6% of all pairs of compound and target were hits.
# Experiments:
# Assay in all cases: log2 fold change, soluble protein after heating vs DMSO (PISA); higher = thermal stabilisation; K562 cells, 10 uM, 30 min; active = over 0.2 and 3.5 SD of the protein, either way, in both replicates (recomputed)
# [1] = compound: CCn1c(C(=O)N(C2CC2)C2CC2)cc2c3c(ncn3C)c(Nc3cc(C)n(C)n3)nc21
# Outline: (§1)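 K562 cells (2×10^6 cells/mL) were treated with 10 μM compound for 30 min, and aliquots were heated for 3 min over 48°C-58°C. Pooled aliquots were extracted in PBS with 0.5% NP-40 at 4°C, and the supernatant after 21,000xg for 90 min was measured by TMTpro 16plex LC-MS/MS with channel sums equalised. Reported thermal stability, relative to control samples and from duplicates, is a log2 fold change.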
# alvocidib = compound: CN1CC[C@H](c2c(O)cc(O)c3c(=O)cc(-c4ccccc4Cl)oc23)[C@H](O)C1 [alvocidib]
# Outline: as §1
# Tubastatin A = compound: CN1CCc2c(c3ccccc3n2Cc2ccc(C(=O)NO)cc2)C1 [Tubastatin A]
# Outline: as §1
# [2] = compound: CNC(=O)C1=CC=CC=C1NC2=NC(=NC=C2Cl)NC3=C(C=C(C=C3)N4CCOCC4)OC
# Outline: as §1
# epoxomicin = compound: CC[C@H](C)[C@@H](C(=O)N[C@@H]([C@@H](C)O)C(=O)N[C@@H](CC(C)C)C(=O)[C@]1(CO1)C)NC(=O)[C@H]([C@@H](C)CC)N(C)C(=O)C [epoxomicin]
# Outline: as §1
# [3] = compound: CN(C)CC(=O)Nc1ccc2[nH]c(=O)c3ccccc3c2c1
# Outline: as §1
# rosiglitazone = compound: CN(CCOC1=CC=C(C=C1)C[C@H]2C(=O)NC(=O)S2)C3=CC=CC=N3 (racemic) [rosiglitazone]
# Outline: as §1
# [4] = compound: CN1C2=C(C3=C1C(=O)N(N=C3)CC4=CC(=CC=C4)N)SC(=C2)S(=O)C
# Outline: as §1
# saracatinib = compound: CN1CCN(CCOc2cc(OC3CCOCC3)c3c(Nc4c(Cl)ccc5c4OCO5)ncnc3c2)CC1 [saracatinib]
# Outline: as §1
# defactinib = compound: CNC(=O)c1ccc(Nc2ncc(C(F)(F)F)c(NCc3nccnc3N(C)S(C)(=O)=O)n2)cc1 [defactinib]
# Outline: as §1
# [5] = compound: CNc1nc(-c2ccc3c(N)n[nH]c3c2)cc(N2C[C@@H](C(=O)NC3CCCCC3)CC[C@H]2C)n1
# Outline: as §1
# [6] = compound: COC(=O)[C@H](CCSC)NC(=O)C1=C(C=C(C=C1)NC[C@H](CS)N)C2=CC=CC=C2
# Outline: as §1
# [7] = compound: CC[C@H](C)N1C=C(C2=C(C=C(C=C21)C3=CN=C(C=C3)N4CCNCC4)C(=O)NCC5=C(C=C(NC5=O)C)C)C
# Outline: as §1
# [8] = compound: CC[C@@H]1C(=O)N(C)c2cnc(Nc3ccc(C(=O)NC4CCN(C)CC4)cc3OC)nc2N1C1CCCC1
# Outline: as §1
# volasertib = compound: CC[C@@H]1C(=O)N(C)c2cnc(Nc3ccc(C(=O)N[C@H]4CC[C@H](N5CCN(CC6CC6)CC5)CC4)cc3OC)nc2N1C(C)C [volasertib]
# Outline: as §1
# sotrastaurin = compound: CN1CCN(c2nc(C3=C(c4c[nH]c5ccccc45)C(=O)NC3=O)c3ccccc3n2)CC1 [sotrastaurin]
# Outline: as §1
# rucaparib = compound: CNCc1ccc(-c2[nH]c3cc(F)cc4c3c2CCNC4=O)cc1 [rucaparib]
# Outline: as §1
# encorafenib = compound: COC(=O)N[C@@H](C)CNc1nccc(-c2cn(C(C)C)nc2-c2cc(Cl)cc(NS(C)(=O)=O)c2F)n1 [encorafenib]
# Outline: as §1
# [9] = compound: CCn1cc(-c2ccnc3[nH]c(-c4cccc(CN(C)C)c4)cc23)c(-c2ccc(NC(=O)N(C)C)cc2)n1
# Outline: as §1
# [10] = compound: CN1CCC(CNc2ccc3ncc(-c4cccc(OC(F)(F)F)c4)n3n2)CC1
# Outline: as §1
# UniProt O43529, sequence (O43529 whole entry, looked up): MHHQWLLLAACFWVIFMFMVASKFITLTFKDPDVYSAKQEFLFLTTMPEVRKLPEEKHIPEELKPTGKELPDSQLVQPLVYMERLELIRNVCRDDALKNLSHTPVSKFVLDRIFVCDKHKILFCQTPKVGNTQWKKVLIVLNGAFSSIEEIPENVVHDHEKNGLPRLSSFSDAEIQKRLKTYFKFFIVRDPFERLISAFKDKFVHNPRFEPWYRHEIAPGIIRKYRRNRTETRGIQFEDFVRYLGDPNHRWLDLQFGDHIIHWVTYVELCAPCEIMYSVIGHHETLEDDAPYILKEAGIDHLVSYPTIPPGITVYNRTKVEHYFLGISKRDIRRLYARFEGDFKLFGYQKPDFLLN
# UniProt P46527, sequence (P46527 whole entry, looked up): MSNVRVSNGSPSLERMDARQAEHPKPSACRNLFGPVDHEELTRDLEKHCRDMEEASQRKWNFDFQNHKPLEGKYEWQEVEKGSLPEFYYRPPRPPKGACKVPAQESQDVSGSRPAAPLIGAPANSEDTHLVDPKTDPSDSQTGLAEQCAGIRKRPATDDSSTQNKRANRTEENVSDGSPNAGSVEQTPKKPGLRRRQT
# UniProt Q96LT7, sequence (Q96LT7 whole entry, looked up): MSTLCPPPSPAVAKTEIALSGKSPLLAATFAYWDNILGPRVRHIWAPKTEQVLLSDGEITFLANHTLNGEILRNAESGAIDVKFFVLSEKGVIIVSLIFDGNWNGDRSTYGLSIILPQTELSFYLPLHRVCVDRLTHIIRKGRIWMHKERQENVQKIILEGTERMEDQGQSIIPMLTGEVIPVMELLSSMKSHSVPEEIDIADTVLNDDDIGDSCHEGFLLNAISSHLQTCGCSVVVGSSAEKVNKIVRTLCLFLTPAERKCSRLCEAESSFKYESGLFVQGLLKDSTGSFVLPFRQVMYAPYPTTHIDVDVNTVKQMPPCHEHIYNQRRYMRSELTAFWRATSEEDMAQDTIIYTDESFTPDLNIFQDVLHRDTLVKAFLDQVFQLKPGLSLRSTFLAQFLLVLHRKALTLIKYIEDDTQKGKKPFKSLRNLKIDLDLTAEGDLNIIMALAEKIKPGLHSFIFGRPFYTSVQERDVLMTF
# UniProt Q6P5X5, sequence (Q6P5X5 whole entry, looked up): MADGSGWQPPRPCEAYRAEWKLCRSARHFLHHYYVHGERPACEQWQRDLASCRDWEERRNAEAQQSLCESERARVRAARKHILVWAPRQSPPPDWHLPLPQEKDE
# UniProt P48730, sequence (P48730 whole entry, looked up): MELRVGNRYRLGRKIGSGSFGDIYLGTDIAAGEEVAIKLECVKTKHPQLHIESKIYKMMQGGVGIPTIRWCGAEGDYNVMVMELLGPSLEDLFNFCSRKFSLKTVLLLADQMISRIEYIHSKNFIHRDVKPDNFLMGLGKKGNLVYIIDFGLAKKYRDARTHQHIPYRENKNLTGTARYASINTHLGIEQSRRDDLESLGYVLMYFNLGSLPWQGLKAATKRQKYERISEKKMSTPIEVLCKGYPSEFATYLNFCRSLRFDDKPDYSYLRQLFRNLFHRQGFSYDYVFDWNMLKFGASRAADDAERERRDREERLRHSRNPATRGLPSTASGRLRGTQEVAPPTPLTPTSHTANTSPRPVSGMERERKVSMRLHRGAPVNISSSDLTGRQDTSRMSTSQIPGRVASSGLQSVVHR
# UniProt Q6ZU80, sequence (Q6ZU80 whole entry, looked up): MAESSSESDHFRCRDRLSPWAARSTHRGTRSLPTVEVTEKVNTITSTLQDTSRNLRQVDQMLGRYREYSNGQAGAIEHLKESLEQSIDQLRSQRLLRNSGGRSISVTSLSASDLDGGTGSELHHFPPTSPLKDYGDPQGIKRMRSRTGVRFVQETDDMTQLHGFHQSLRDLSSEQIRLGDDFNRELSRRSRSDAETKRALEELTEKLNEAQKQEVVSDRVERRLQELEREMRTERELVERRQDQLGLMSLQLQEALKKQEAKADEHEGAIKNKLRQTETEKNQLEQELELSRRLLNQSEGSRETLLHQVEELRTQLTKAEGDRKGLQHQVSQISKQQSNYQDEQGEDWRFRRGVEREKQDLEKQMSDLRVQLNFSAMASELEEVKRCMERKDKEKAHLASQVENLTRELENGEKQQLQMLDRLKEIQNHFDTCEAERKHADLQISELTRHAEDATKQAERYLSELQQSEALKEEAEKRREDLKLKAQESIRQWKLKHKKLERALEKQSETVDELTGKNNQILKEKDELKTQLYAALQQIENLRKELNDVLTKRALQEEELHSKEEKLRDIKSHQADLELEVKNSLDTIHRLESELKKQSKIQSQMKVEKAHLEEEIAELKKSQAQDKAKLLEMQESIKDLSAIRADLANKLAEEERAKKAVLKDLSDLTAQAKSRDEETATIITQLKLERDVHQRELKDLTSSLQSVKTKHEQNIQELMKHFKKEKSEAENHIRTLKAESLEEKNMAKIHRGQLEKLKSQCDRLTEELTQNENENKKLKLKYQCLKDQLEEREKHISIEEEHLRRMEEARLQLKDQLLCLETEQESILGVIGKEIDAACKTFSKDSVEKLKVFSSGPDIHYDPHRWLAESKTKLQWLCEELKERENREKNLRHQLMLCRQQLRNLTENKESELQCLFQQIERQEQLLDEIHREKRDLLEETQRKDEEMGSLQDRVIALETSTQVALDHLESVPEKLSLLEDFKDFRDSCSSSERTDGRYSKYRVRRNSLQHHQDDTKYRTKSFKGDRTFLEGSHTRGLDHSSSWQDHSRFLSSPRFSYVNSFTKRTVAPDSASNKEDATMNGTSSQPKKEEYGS
# UniProt Q9HCH3, sequence (Q9HCH3 whole entry, looked up): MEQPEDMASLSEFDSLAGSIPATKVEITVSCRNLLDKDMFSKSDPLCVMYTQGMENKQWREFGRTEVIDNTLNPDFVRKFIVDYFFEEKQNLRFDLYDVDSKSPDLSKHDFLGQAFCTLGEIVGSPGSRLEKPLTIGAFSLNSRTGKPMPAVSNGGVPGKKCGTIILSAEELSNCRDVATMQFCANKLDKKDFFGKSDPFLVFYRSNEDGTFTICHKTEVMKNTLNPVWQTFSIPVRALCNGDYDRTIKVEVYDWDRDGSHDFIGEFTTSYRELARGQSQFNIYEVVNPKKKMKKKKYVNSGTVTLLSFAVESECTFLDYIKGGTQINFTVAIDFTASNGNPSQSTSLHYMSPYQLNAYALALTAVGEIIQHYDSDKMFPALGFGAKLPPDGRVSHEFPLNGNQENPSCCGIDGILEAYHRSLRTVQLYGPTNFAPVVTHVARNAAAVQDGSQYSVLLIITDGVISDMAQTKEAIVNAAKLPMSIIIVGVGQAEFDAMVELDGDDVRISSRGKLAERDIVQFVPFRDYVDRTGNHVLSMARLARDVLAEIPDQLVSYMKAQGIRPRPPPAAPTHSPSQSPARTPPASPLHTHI
# UniProt Q70SY1, sequence (Q70SY1 whole entry, looked up): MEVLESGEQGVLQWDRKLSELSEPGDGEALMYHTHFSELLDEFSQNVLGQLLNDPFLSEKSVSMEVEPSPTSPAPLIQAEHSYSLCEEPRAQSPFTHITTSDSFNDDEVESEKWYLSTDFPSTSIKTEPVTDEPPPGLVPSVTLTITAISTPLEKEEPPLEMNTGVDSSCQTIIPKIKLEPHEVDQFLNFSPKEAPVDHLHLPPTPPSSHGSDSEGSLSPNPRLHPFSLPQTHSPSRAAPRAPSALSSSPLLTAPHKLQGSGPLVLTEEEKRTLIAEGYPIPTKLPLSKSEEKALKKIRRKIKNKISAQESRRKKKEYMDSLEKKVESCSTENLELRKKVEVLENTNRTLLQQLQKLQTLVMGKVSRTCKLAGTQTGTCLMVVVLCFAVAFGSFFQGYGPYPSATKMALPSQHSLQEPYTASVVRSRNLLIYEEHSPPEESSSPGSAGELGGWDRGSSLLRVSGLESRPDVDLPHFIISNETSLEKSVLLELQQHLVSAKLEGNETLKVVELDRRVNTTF
# UniProt Q14677, sequence (Q14677 whole entry, looked up): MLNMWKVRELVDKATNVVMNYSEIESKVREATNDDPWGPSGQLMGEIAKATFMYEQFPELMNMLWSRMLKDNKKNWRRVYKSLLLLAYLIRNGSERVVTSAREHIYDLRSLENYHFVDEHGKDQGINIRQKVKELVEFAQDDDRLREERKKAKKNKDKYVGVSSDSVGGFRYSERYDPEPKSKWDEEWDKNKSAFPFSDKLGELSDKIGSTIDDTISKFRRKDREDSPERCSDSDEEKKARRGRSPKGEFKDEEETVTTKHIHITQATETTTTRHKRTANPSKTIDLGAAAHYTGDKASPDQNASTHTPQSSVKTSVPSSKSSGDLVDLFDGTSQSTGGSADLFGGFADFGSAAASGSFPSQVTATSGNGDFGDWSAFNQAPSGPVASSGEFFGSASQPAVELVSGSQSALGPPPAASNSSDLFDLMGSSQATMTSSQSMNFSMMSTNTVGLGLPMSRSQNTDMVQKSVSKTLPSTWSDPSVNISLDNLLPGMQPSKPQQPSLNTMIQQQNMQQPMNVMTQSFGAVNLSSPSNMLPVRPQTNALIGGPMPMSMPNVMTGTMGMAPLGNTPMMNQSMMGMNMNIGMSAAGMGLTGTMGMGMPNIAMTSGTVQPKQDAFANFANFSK
# UniProt Q9UIB8, sequence (Q9UIB8 whole entry, looked up): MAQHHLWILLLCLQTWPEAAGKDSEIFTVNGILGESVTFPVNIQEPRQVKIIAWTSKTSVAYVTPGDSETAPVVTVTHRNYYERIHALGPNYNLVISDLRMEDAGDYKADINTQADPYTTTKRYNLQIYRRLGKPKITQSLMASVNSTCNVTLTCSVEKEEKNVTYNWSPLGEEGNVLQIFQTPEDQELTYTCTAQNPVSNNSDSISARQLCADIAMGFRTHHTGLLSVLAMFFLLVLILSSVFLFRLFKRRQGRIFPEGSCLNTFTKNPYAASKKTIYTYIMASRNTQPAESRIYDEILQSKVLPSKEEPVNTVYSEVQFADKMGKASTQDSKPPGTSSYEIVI
Target,log2 fold change [1],log2 fold change (alvocidib),log2 fold change (Tubastatin A),log2 fold change [2],log2 fold change (epoxomicin),log2 fold change [3],log2 fold change (rosiglitazone),log2 fold change [4],log2 fold change (saracatinib),log2 fold change (defactinib),log2 fold change [5],log2 fold change [6],log2 fold change [7],log2 fold change [8],log2 fold change (volasertib),log2 fold change (sotrastaurin),log2 fold change (rucaparib),log2 fold change (encorafenib),log2 fold change [9],log2 fold change [10]
CPNE5 (UniProt Q9HCH3),0.132 (inactive),0.134 (inactive),0.082 (inactive),0.049 (inactive),,,,,,,,,,,,,,,,
CA1 (UniProt E5RIF9),,,-0.178 (inactive),,0.132 (inactive),-0.037 (inactive),-0.083 (inactive),-0.056 (inactive),0.272 (inactive),-0.09 (inactive),0.093 (inactive),-0.129 (inactive),,,,,,,,
CREB3L2 (UniProt Q70SY1),-0.125 (inactive),-0.242 (inactive),0.282 (inactive),-0.19 (inactive),0.035 (inactive),0.069 (inactive),-0.031 (inactive),,,-0.039 (inactive),,-0.172 (inactive),0.067 (inactive),,,,,,,
CEP128 (UniProt Q6ZU80),,0.033 (inactive),0.024 (inactive),,,-0.11 (inactive),0.049 (inactive),0.039 (inactive),-0.092 (inactive),0.027 (inactive),-0.22 (inactive),0.044 (inactive),,-0.009 (inactive),-0.09 (inactive),-0.022 (inactive),-0.306 (inactive),0.061 (inactive),,
C9orf72 (UniProt Q96LT7),0.003 (inactive),-0.04 (inactive),-0.126 (inactive),-0.071 (inactive),-0.008 (inactive),0.075 (inactive),-0.033 (inactive),-0.094 (inactive),0.071 (inactive),-0.056 (inactive),-0.021 (inactive),0 (inactive),0.062 (inactive),,-0.089 (inactive),0.129 (inactive),,,0.226 (inactive),0.209 (inactive)
CLINT1 (UniProt Q14677),,-0.112 (inactive),-0.029 (inactive),,-0.035 (inactive),-0.075 (inactive),0.003 (inactive),-0.218 (inactive),-0.003 (inactive),-0.002 (inactive),-0.062 (inactive),0.036 (inactive),0.021 (inactive),-0.022 (inactive),,,0.128 (inactive),-0.045 (inactive),,
C22orf39 (UniProt Q6P5X5),-0.08 (inactive),0.013 (inactive),-0.013 (inactive),0.129 (inactive),0.081 (inactive),,-0.119 (inactive),0.043 (inactive),0.076 (inactive),,0.056 (inactive),,-0.042 (inactive),,0.134 (inactive),-0.028 (inactive),,,,
CD84 (UniProt Q9UIB8),0.111 (inactive),-0.111 (inactive),-0.039 (inactive),-0.119 (inactive),-0.009 (inactive),,,-0.077 (inactive),-0.012 (inactive),,0.56 (active),,,,,-0.144 (inactive),,,,
CCNL1 (UniProt Q9UK58),-0.078 (inactive),,,-0.179 (inactive),,,,,,,,,,,,,,,,
CENPE (UniProt Q02224),-0.079 (inactive),-0.385 (inactive),0.091 (inactive),-0.277 (inactive),,-0.061 (inactive),0.03 (inactive),-0.255 (inactive),0.318 (inactive),-0.056 (inactive),0.399 (inactive),0.198 (inactive),,,0.137 (inactive),-0.19 (inactive),,,-0.039 (inactive),0.192 (inactive)
CHST10 (UniProt O43529),-0.043 (inactive),-0.106 (inactive),-0.037 (inactive),0.035 (inactive),-0.019 (inactive),,0.081 (inactive),,,,,,0.002 (inactive),,-0.146 (inactive),-0.01 (inactive),,,-0.021 (inactive),-0.108 (inactive)
CDKN1B (UniProt P46527),-0.034 (inactive),0.256 (inactive),,-0.247 (inactive),0.393 (inactive),0.025 (inactive),0.067 (inactive),0.06 (inactive),0.29 (inactive),0.163 (inactive),-0.298 (inactive),0.028 (inactive),-0.083 (inactive),,0.028 (inactive),0.129 (inactive),,,0.036 (inactive),0.073 (inactive)
CSNK1D (UniProt P48730),-0.088 (inactive),0.063 (inactive),0.039 (inactive),0.111 (inactive),0.026 (inactive),-0.019 (inactive),-0.062 (inactive),0.15 (inactive),-0.047 (inactive),0.045 (inactive),-0.038 (inactive),-0.012 (inactive),0 (inactive),,-0.133 (inactive),-0.038 (inactive),0.032 (inactive),0.06 (inactive),,0.315 (inactive)
CLCN5 isoform 2 (UniProt P51795),0.002 (inactive),-0.032 (inactive),-0.006 (inactive),0.009 (inactive),,0.046 (inactive),,0.098 (inactive),-0.001 (inactive),-0.033 (inactive),-0.116 (inactive),-0.025 (inactive),0.151 (inactive),-0.299 (inactive),,,0.097 (inactive),0.075 (inactive),0.172 (inactive),-0.267 (inactive)
